NadD inh – blocks S. aureus nicotinate mononucleotide adenylyltransferase; AID 602399; inhibition, % at 20 µM; purified NadD enzyme, colorimetric absorbance read-out; 360,000 tested, 0.78% active; in the data active = inhibition above about 26%
pCIP destab – p/CIP protein destabilization | Q05BA5 | F442A p/CIP-EGFP cells, EGFP fluorescence, 16 h | decrease of EGFP signal, % at 10 µM | 290,000 tested, 0.01% active | AID 1984;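 active = EGFP signal decrease of at least 30% at 10 µM or well 3 SD below plate mean, unless failing retest; inactive = the rest, including hits failing retest or dose response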
PHOSPHO1 block – blocks human PHOSPHO1 phosphatase activity; inhibition, % at 13.3 µM; recombinant PHOSPHO1, absorbance phosphatase assay; Q8TCT1; 290,000 tested, 1.1% active; AID 1565; in the data active = inhibition above about 60%
UBC9 SUMO inh – blocks human SUMOylation mediated by UBC9. HTRF SUMOylation assay, SAE1/SAE2 + UBC9, in vitro. inhibition, % at 35 µM. 290,000 tested, 0.36% active. AID 2006; in the data active = inhibition above about 50%, passing the limit was not always enough; inconclusive = no clear call, values can overlap the other calls
Starred values were filed as active, the others as inactive; ? = inconclusive; . = no result given. Only some compounds are listed: those with a hit (about 1.8% of all), similar ones and a draw of the others.

SMILES	NadD inh	pCIP destab	PHOSPHO1 block	UBC9 SUMO inh
Cc1oc2c(c(C)cc3oc(=O)c(CC(=O)NCC(=O)NCC(=O)NCC(C)O)c(C)c32)c1C (centres undefined)	9	-6	34	60*
NC(c1ccc(F)c(F)c1)c1nc(-c2cc(F)cc(F)c2)cs1 (centres undefined)	-2	.	.	.
CCOC(=O)/C(=N\Nc1ccccc1Cl)N1CCN(c2ccccc2OC)CC1	3	7	10	0
CCCCn1c(=NC(=O)c2cccnc2)c(C#N)cc2c(=O)n3cccc(C)c3nc21	17	-6	78*	22
Cc1ccc2cc(C(c3nnnn3C3CCCC3)N(Cc3ccco3)Cc3cccs3)c(=O)[nH]c2c1 (centres undefined)	39*	-2	26	27
Cc1cc(C)c(-c2cc(NC(=O)COC(=O)c3ccc(NC(=O)CC#N)cc3)n(-c3ccccc3)n2)cc1C	54*	.	.	.
CC(=O)Nc1ccc(S(=O)(=O)Nc2nc3ccccc3nc2-n2ccc(=NC(=O)c3ccccc3)cc2)cc1	10	-10	27	15
Nc1ccc(OCCCc2c(N)nc(N)nc2N)cc1	44*	7	34	12
COc1ccc(/C=N/NC(=O)Cn2nc([N+](=O)[O-])cc2C)c(OC)c1OC	-2	-6	1	8
CCC(=O)N(c1nnc(SCC(=O)Nc2sccc2C(N)=O)s1)C1CC1	1	.	.	.
COc1ccc(S(=O)(=O)NC2CC(=O)N(c3ccccc3)C2)cc1C (centres undefined)	-2	.	.	.
CCCCn1nnnc1C(c1ccccc1)N1CCN(c2ccc(C(F)(F)F)cc2[N+](=O)[O-])CC1 (centres undefined)	9	.	.	.
COc1ccc(N2CCN(C(c3cccs3)C(C)NC(=O)C(=O)N3CCOCC3)CC2)cc1 (centres undefined)	2	4	65*	10
COc1ccc(Nc2nc(-c3sc(NC(C)=O)nc3C)cs2)cc1	.	0	73*	-8
CCN(CC)c1ccc(NC(=O)c2ccccc2F)cc1	9	3	62*	-18
CC(C)(C)OC(=O)N1CCC(c2c(C(=O)NCC3CCN(C4CCCC4)C3)cnn2-c2cccc(Cl)c2)CC1 (centres undefined)	-2	-14	16	14
COc1ccc2cc(C(c3nnnn3Cc3ccc(F)cc3)N3CCCCCC3)c(=O)[nH]c2c1 (centres undefined)	5	-11	-42	7
Cc1ccc(Cn2nnc3c(=O)[nH]c(C4CCN(S(=O)(=O)c5ccc(C)cc5)CC4)nc32)cc1	22	-20	14	-18
C[C@@H]1CN([C@H](C)CO)S(=O)(=O)c2ccc(Br)cc2O[C@H]1CN(C)C(=O)C1CCCCC1	4	.	.	.
O=C(COC(=O)c1cccnc1Cl)NC(=O)c1ccc(OC(F)F)cc1	-4	.	.	.
N#Cc1c(-c2ccccc2Cl)cc(C2CC2)nc1N	8	-14	84*	-3
Cc1c(O)ccc2c(CC(=O)N[C@@H](Cc3ccc(O)cc3)C(=O)O)cc(=O)oc12	0	-9	20	53*
CN(C)c1nc(N2CCN(c3ccc(F)cc3)CC2)c(C#N)c(=O)o1	1	-2	-30	29
COCCCNC(=O)c1cccc2c(-c3cccc(C(N)=O)c3)coc12	-1	.	.	.
Cc1ccc(-n2c(N)c(-c3nc4ccccc4n3C)sc2=S)cc1	11	-12	69*	-26
SMILES	NadD inh	pCIP destab	PHOSPHO1 block	UBC9 SUMO inh
Cc1ccc(NC(=O)COC(=O)c2ccco2)cc1S(=O)(=O)N1CCCCC1	-7	.	.	.
Cn1c(CCN2CCN(c3ccccn3)CC2)nc2cc(NC(=O)COc3ccccc3)ccc21	0	12	34	17
Cc1ccc(-n2nnnc2SCC(=O)c2cc(C)n(CC3CCCO3)c2C)cc1 (centres undefined)	-9	2	74*	8
COCCCn1c(-c2cccc(Cl)c2)nc2c1c(=O)[nH]c(=O)n2Cc1ccccc1	-6	8	40	-25
C=CCn1c(-c2ccc(Cl)cc2)c[nH]c1=S	3	-7	94*	0
O=C1c2ccccc2C(c2nnnn2C2CCCCC2)N1CCc1ccc(O)cc1 (centres undefined)	-7	.	.	.
COc1ccc(NS(=O)(=O)c2ccc(N3CCOCC3)c(NC(=O)c3ccc(F)cc3)c2)cc1	-4	-14	-1	-2
COc1cc(Br)cc(/C=N/NC(=O)Cc2ccc(C(F)(F)F)cc2[N+](=O)[O-])c1O	39*	-8	1	20
C/C(=N\Nc1ccc(S(=O)(=O)Nc2ccc(Cl)cc2)cc1[N+](=O)[O-])c1ccc(N2CCOCC2)cc1	19	-7	-4	12
Cc1cccn2c(=O)c3cc(C#N)c(=NC(=O)c4ccncc4)n(CCCOC(C)C)c3nc12	-3	-11	96*	25
COc1ccc([C@H]2C[C@H](n3cc(COC(=O)c4ccccc4)nn3)[C@@H](O)CN2C(=O)c2cccs2)cc1	9	.	.	.
Cc1sc2nc(COC(=O)c3cccc(OC(F)F)c3)[nH]c(=O)c2c1C	-6	-8	12	-14
Cc1cc(C)c(S(=O)(=O)/N=C2/C=C(SCC(=O)O)C(=O)c3ccccc32)cc1C	48*	12	-18	84
O=C(c1cccc(Cl)c1)N1CCN(Cc2ccncc2)CC1	-5	29*	-17	-20
CN(CCNC(=O)c1ccc(CS(=O)(=O)c2c(Cl)cccc2Cl)o1)CCc1ccccc1	-9	3	65*	2
C=CCOC(=O)C1=C(C)NC(SCC(=O)NC(=O)OCC)=C(C#N)C1c1cccnc1 (centres undefined)	1	0	78*	18
CCOC(=O)c1ccc(NC(=O)CCS(=O)(=O)Cc2ccccc2)cc1	-5	-5	63*	4
CN(Cc1ccccc1)C(=O)c1ccc(NC(=O)Cc2ccc(NC(=O)C3CCN(C(=O)c4ccccc4)CC3)cc2)cc1	12	.	.	.
CCOc1ccc(-c2cc(C(=O)Nc3cccc(C(F)(F)F)c3)[nH]n2)c(C)c1	-6	.	.	.
COC1=C(Nc2ccc(OC)cc2)C(=O)c2ccccc2C1=O	1	-6	0	34
Cc1cc2nc(-c3cccc(Cl)c3)c(CC(C)(C)C)n2c(C)c1Br	10	.	.	.
O=C(Cn1nc(C(F)F)cc1C(F)F)NNC(=S)Nc1ccc(F)cc1	-4	-6	73*	18
COc1ccccc1NC(c1cccnc1)c1ccc2cccnc2c1O (centres undefined)	19	1	63*	-56
Cc1cccc2c1c1ccc3c(c1n2C)C(=O)C=CC3=O	50*	0	3	43
COc1ccc(-c2nnc(SCC(=O)Nc3cc(C)on3)n2N)cc1OC	9	2	75*	18
SMILES	NadD inh	pCIP destab	PHOSPHO1 block	UBC9 SUMO inh
CCN(C(=O)COC(=O)c1ncc(Cl)c(Cl)c1Cl)c1c(N)n(Cc2ccccc2)c(=O)[nH]c1=O	4	.	.	.
Cc1ccc(-n2c(-c3nn(C)c(C)c3Cl)n[nH]c2=S)cc1	-1	-8	95*	13
CCC1(c2ccc(Cl)cc2)NC(=S)N(c2ccc(C)c(C)c2)N1 (centres undefined)	-4	-11	68*	11
CCCCNC(=S)Nc1ccc2nc(N3CCN(CC)CC3)cc(C)c2c1	-8	-9	28	12
CCC1=NN2C(=N)/C(=C\c3ccc(SCc4ccco4)o3)C(=O)N=C2S1	19	-64	83*	38
C(=C\c1ccccc1)/CSc1nnc(-c2ccccc2)n1Cc1ccco1	-6	-5	80*	0
CC(C)(CNC(=O)c1cc2ccccc2o1)N1CCOCC1	-1	-1	68*	14
CCOc1ccc(OCC(=O)Nc2ccc(N3CCCCC3)cc2)cc1	-2	-5	28	16
CCN(CC(=O)Nc1cc(Cl)ccc1Cl)C(=O)c1ccc(-n2cccn2)cc1	-1	.	.	.
